Measurements: ChEMBL document CHEMBL4513216, “Probing the Open Global Health Chemical Diversity Library for Multistage-Active Starting Points for Next-Generation Antimalarials” (ACS Infect Dis, 2020)
The whole screen tested about 69,000 compounds, of which about 8,600 (12%) showed an effect of 50% or more. The list comes from a sample in which strong results are over-represented; it also holds similar structures and randomly drawn compounds.

System: Plasmodium berghei
Assay: Screen against P. berghei liver stage (PbLuc), transformed with Luciferase, at 10uM
Format: functional, HepG2
Conditions: tested at 10 uM

Row | SMILES | INHIBITION [%]
1 | O=C(O)[C@]12CCCN(Cc3ccoc3)C[C@H]1CN(c1ncccn1)C2 | 7.24
2 | c1ccc(CNc2nc(N3CCOCC3)nc3nccnc23)cc1 | 30.7
3 | COC(=O)Nc1ccc(CNc2cncc(-n3cccn3)n2)cc1 | 3.73
4 | COCc1ncc(CN(Cc2ccco2)C(C)C(C)C)cn1 (centres undefined) | 20.9
5 | CCc1nc(C)c(CN2CCN(c3ncnc4c(C)csc34)CC2)[nH]1 | 4.35
6 | CC(C)COCCC(=O)NS(=O)(=O)c1ccc(Cl)s1 | 62.4
7 | CCc1cc(N2CCC3(CCCNC3=O)C2)nc(N2CCOCC2)n1 (centres undefined) | 70.3
8 | CC(C)N1CCCC(CN(C)c2ccc(Cn3ccnc3)cn2)C1 (centres undefined) | -23.4
9 | CC(C)=CCC1(CO)CCCN(S(C)(=O)=O)C1 (centres undefined) | 28.7
10 | CCNc1ccnc(NCC2(N(C)C)CCOCC2)n1 | 39
11 | Cc1ccc(C(CNC(=O)c2c(C)noc2C(C)C)N(C)C)cc1 (centres undefined) | 7.12
12 | COc1nc2c(cc1C(=O)NCCc1nc3c(s1)CCC3)CCC2 | -6.04
13 | Cc1ccc(C)c(NCc2nc3n(n2)CCCCC3)c1 | 17.6
14 | CC(C)OCCCN(Cc1ccncc1)Cc1cc(F)ccc1F | -16.5
15 | Cc1ccc(CN2CC[C@H]3CO[C@H](CN(C)Cc4ccco4)[C@H]3C2)s1 | 18.7
16 | CN1CCN(Cc2cnn(-c3ccccc3Cl)c2)[C@H]2CS(=O)(=O)C[C@H]21 | -54.8
17 | CNS(=O)(=O)c1ccc(CN2CCN(Cc3ncccc3C)CC2)cc1 | 49.1
18 | CCn1cc2[nH]c(OC)c(CNC(=O)CCC3CCCC3)cc-2c1=O | 34.4
19 | Cc1noc(C2CN(S(=O)(=O)C3CC3)Cc3ccnn3C2)n1 (centres undefined) | 34.6
20 | O=S(=O)(NCCCn1cncn1)c1ccc2c(c1)OCCCO2 | 49
21 | c1cnc(N2CCCC3(CCN(CC4CC4)C3)C2)nc1 (centres undefined) | 43.9
22 | OCc1nnc2n1CCN(c1cnccn1)C2 | 28.5
23 | Cc1n[nH]c(CCC(=O)N2CCOC(Cc3ccc(F)cc3)C2)c1C (centres undefined) | 55.4
24 | CC(N1CCN(C(=O)NCc2cccc(C#N)c2)CC1)C(F)(F)F (centres undefined) | 56.7
25 | CN(Cc1ccncc1)C1CCC[C@@H]2CN(c3ncccn3)C[C@H]12 (some centres undefined) | -22.7
26 | CCN1CCCCC1C(=O)N1CCC(OC2CCCC2)CC1 (centres undefined) | 10.2
27 | Cc1noc(C)c1CN1CC[C@H]2C[C@@H](c3ccncn3)O[C@@H]2C1 | 21.6

Row | SMILES | INHIBITION [%]
28 | CN1C(=O)CCCC12CCCN(Cc1nccs1)C2 (centres undefined) | 16.9
29 | O=C(NCC1CC1)c1nc2c(o1)CN(CC1CC1)C2 | -48.4
30 | COCCCn1ccc(NS(=O)(=O)c2cc(C)c(F)cc2F)n1 | -15.3
31 | COCCNC(=O)c1ccc2c(=O)n3c(nc2c1)CCCC3 | 54.9
32 | O=C(CCn1cccn1)NCC(c1cccs1)N1CCOCC1 (centres undefined) | 56.1
33 | Cc1ccccc1C(=O)N1CCOC2(CNCCOC2)C1 (centres undefined) | 55.1
34 | CC(C)C(C)N(Cc1ccccn1)Cc1ccco1 (centres undefined) | 16.3
35 | Cc1c(C2CCCN(C(=O)c3ccncc3)C2)n2c(nc1=O)CCC2 (centres undefined) | 20.8
36 | CCN1Cc2cc3c(cc2NCCC1=O)OCO3 | 64.6
37 | COCCNc1cc(-c2ccccc2CCN)c2cc[nH]c2n1 | 25.8
38 | CC(C)C(=O)N1CCc2onc(C(=O)NCCN(C)C)c2C1 | 39.4
39 | CS(=O)(=O)NCc1cccc(COC2CCCCC2)c1 | 9.63
40 | CSc1ncccc1C(=O)N(CCO)Cc1ccccc1 | 21.4
41 | CN(Cc1cnn(C)c1)C(=O)NCc1cc(Br)cs1 | 34.95
42 | Cc1ccc(-n2nc(C)c3c(C)cc(OCC(=O)NC(C)C)nc32)cc1 | 2.55
43 | CCC1=NN2C(=N)C(=Cc3cccn3-c3ccc(Br)cc3)C(=O)N=C2S1 | 65.4
44 | CCC[C@@H]1CN(Cc2cc3c(cc2OC)OCO3)C[C@H]1C(=O)O | 35.1
45 | OCC1CCCN1c1cc(NCCc2ccsc2)ncn1 (centres undefined) | 66.3
46 | CN1CCOCC12CCN(Cc1nccs1)CC2 | 0.804
47 | Cc1cc(N(C)C)nc(N2CCN(C(C)c3nc(C)no3)CC2)n1 (centres undefined) | -71.2
48 | COCCN(Cc1ccccn1)C(=O)Nc1cccnc1-n1cccn1 | 9.4
49 | O=c1c2sccc2ncn1Cc1cc(C2CC2)[nH]n1 | 37.6
50 | C[C@H](O)CNc1cc(-c2cn[nH]c2)ncn1 | 24.8
51 | Cc1csc2cc(C(=O)NC3CC3)cnc12 | -82.4
52 | Cc1ccc(S(=O)(=O)NC(CO)CC(C)C)cc1N(C)C (centres undefined) | 31.7
53 | CNCC(=O)N1CCC(c2ccnc(Nc3ccc(C)cn3)n2)C1 (centres undefined) | 56.3
54 | OCCN(Cc1nc(-c2ccc3c(c2)OCO3)no1)Cc1cccs1 | 17.6
